The subject of one assay is KB-3-1. Kind of assay: Cytotoxic Profiling of Annotated Libraries Using Quantitative High-Throughput Screening (AID 1296008). On max response: on the % scale 0 is the no-effect control and ±100 the full control effect. The following applies: Five cell lines viability, CellTiter-Glo ATP luminescence, 48-72 h; max response: hits give low values. In a few lines:
(§1)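 Compounds were pin-transferred onto cells and incubated 48 or 72 hr at 37 degree Celsius, 95% humidity. CellTiter-Glo was added, plates sat 10 min at room temperature, then ATP-coupled luminescence was imaged as the viability read-out.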
Background: In ATP-based viability assays light output follows the ATP content of the culture.

The subject of assay [1] is NIH3T3. The assay is described as above. The following applies: Five cell lines viability, CellTiter-Glo ATP luminescence, 48-72 h; max response: hits give low values. Put shortly: as §1
Assay [2] concerns NIH3T3. Briefly: qHTS assay to identify novel small-molecules to repurpose for Merkel cell carcinoma treatment (AID 1296009). The following applies: MCC and control cell lines, CellTiter-Glo viability, 72 h; at 44.8 µM (top of the series) unless noted. Put shortly:
(§2)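 Luminescence from CellTiter-Glo, read 10 min after addition at room temperature, reported viability following a 72 hr, 37 degree celsius treatment with NPC or MIPE compounds in titration; values normalized to plate controls.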
(qHTS replaces the single test concentration by a dilution series.)

The next assay has as its system HEK293T. The assay is described as above. The settings on record: MCC and control cell lines, CellTiter-Glo viability, 72 h; at 44.8 µM (top of the series) unless noted. In a few lines: as §2
The subject of another assay is CRL-7250. Described as above. The following applies: MCC and control cell lines, CellTiter-Glo viability, 72 h; at 44.8 µM (top of the series) unless noted. Put shortly: as §2
For another assay, the system named is HACAT. The assay is described as above. The following applies: MCC and control cell lines, CellTiter-Glo viability, 72 h; at 44.8 µM (top of the series) unless noted. Put shortly:
as §2

The test system of another assay is MCC-13. Described as above. The settings on record: MCC and control cell lines, CellTiter-Glo viability, 72 h. Put shortly:
as §2

Another assay deals with MCC-26. Described as above. The following applies: MCC and control cell lines, CellTiter-Glo viability, 72 h. Put shortly: as §2
Another assay deals with MKL-1. The assay is described as above. The settings on record: MCC and control cell lines, CellTiter-Glo viability, 72 h. Put shortly:
as §2

A further assay relates to MKL-2. The description is as above. The settings on record: MCC and control cell lines, CellTiter-Glo viability, 72 h. In a few lines:
as §2

Several values for one entry are separate records, joined by “and”; a condition that tells them apart may be missing. Identical values can stand only once. Inconclusive results are not listed. Values without a mark were called inactive. Activity calls are given as the source filed them. The call rests on the fitted dose curve; in most records, active means well fitted inhibition curve with a large enough effect; inconclusive means small, poorly fitted or top-dose-only effect; inactive means flat fitted curve, though single readings scatter.
Further: nearly all actives have a fitted effect of over 60% in size.
Potency means the concentration at half of the fitted maximal effect.

Take `CCN1CC2(COC)C3[C@@H](OC)C4C1C3(C1C[C@]3(O)[C@H](OC(=O)c5ccccc5)C1[C@]4(OC(C)=O)[C@@H](O)[C@@H]3OC)[C@H](OC)C[C@H]2O` (some centres undefined): the molecule was called inactive in the assay on KB-3-1, in the assay with NIH3T3 [1] and with NIH3T3 [2].
With `C=C[C@H]1[C@H](O[C@@H]2O[C@H](CO)[C@@H](O)[C@H](O)[C@H]2O)OC=C2C(=O)OCC[C@H]21`, the molecule was called inactive in the assay with KB-3-1, in the assay with NIH3T3 [1], in the assay with HEK293T and in the assay with NIH3T3 [2].
In the case of `CN(C(=O)Cc1ccccc1)C(CN1CCCC1)c1ccccc1` (centres undefined), the max response in the assay with KB-3-1 was -9.97%. Besides, the outcome in the assay on NIH3T3 [1] and with NIH3T3 [2] was inactive.
Take `CN1C(=O)c2ccccc2NC(=O)C1Cc1ccccc1` (centres undefined): the max response was 3.82% with KB-3-1 and -1.81% with NIH3T3 [1]. For the same molecule, the molecule was called inactive in the assay on HEK293T.
As to `CC1=C2C(=O)C3[C@@H](CC=C4C[C@@H](O)CC[C@@]43C)[C@@H]2CC[C@]12O[C@@H]1C[C@H](C)CN[C@H]1[C@H]2C` (some centres undefined), in the assay with NIH3T3 [1], the call was inactive. Besides, the outcome with CRL-7250 and in the assay with HACAT was “inactive [at 17.4 µM]” each time.
Regarding `C[CH2][Hg][S]c1ccccc1C(=O)O`, the Potency in the assay on KB-3-1 is 7.31 µM (active); in the assay with MCC-13 it was 15 µM (active); in the assay with MCC-26, 15 µM (active); in the assay on MKL-1, 2.99 µM (active); in the assay with MKL-2 it was 0.944 µM (active).
Consider `C=C(C)[C@H]1O[C@H]2CC[C@@]3(C)[C@@](O)(CC[C@H]4[C@@H]5OC(C)(C)[C@H]6C[C@@H]7C(=C)Cc8c(Cl)cc9[nH]c(c5c9c8[C@@]76O)[C@@]43C)[C@]23O[C@@H]3[C@H]1O`, for which the molecule was called inactive in the assay on KB-3-1. Besides, the max response in the assay on NIH3T3 [1] is -2.87%. The outcome in the assay with HEK293T is “inactive [at 17.4 µM]”.
As to `CN1C(=O)c2ccccc2NC(=O)[C@]12O[C@@H]2c1ccccc1`, the results for the max response with KB-3-1 and with NIH3T3 [1] were 8.97% and -7.39%, respectively. Also, in the assay with HEK293T, the outcome was inactive.
Consider `CCC(C)(OC(C)=O)C(=O)O[C@H]1[C@H](OC(C)=O)C[C@@H]2[C@@](C)([C@@H]3C[C@H]4C=CO[C@H]4O3)[C@H](C)C[C@H](OC(C)=O)[C@@]2(COC(C)=O)[C@@]12CO2` (some centres undefined), for which the outcome in the assay with NIH3T3 [1] was inactive. In addition, the outcome with CRL-7250, in the assay on HACAT, in the assay with HEK293T and in the assay with NIH3T3 [2] was “inactive [at 17.4 µM]” in each case.
For `COC(=O)C12C(=O)C(C)(O)C(=O)C1(C)C(C)=CC1C34CCC(OC3=O)C(C)(CO)C4CCC12C` (centres undefined), in the assay on NIH3T3 [1], the call was inactive. Besides, the outcome with CRL-7250 was “inactive [at 17.4 µM]”.
Take `Clc1ccc(N2C[C@H]3CC[C@@H](C2)N3)nn1`: in the assay on KB-3-1, the max response is 2.38%. Further, the outcome in the assay on NIH3T3 [1] and in the assay on NIH3T3 [2] was inactive.
Turning to `COC(=O)C1(C)CCC(=O)C2(C)c3c(O)cc(C(C)C)cc3C(O)C(OC(C)=O)C12` (centres undefined), in the assay with NIH3T3 [1], the molecule was called inactive. In the assay on NIH3T3 [2], the outcome was “inactive [at 17.4 µM]”.
`C[C@]12CC[C@@H](O)C[C@H]1CC[C@@H]1[C@@H]2CC[C@]2(C)C(=O)CC[C@@H]12`: the call in the assay on NIH3T3 [1] was inactive.
On to `COC1CC(OC2CCC3(C=O)C(CCC4C3CCC3(C)C(C5=CC(=O)OC5)CCC43O)C2)OC(C)C1OC1OC(CO)C(O)C(O)C1O` (centres undefined), for which the Potency in the assay on KB-3-1 was 0.343 µM (active). In the assay on NIH3T3 [1], the result was inactive. The outcome with NIH3T3 [2] was “inactive [at 17.4 µM]”.
As to `CCN1C[C@]2(OC(=O)c3ccccc3NC(C)=O)CC[C@H](OC)[C@@]34[C@@H]2C[C@@H]([C@@H]13)[C@@]1(O)C[C@H](OC)[C@H]2C[C@@H]4[C@]1(O)[C@H]2OC`, the outcome in the assay on NIH3T3 [1], in the assay with HACAT and in the assay with NIH3T3 [2] was inactive.
With `CC(=O)OC1CC(O)C2(C)C(CC(OC(C)=O)C3(C)C2CCC2(C)C(c4ccoc4)C(=O)C4OC423)C1(C)C` (centres undefined), the max response was 8.18% in the assay on KB-3-1 and -1.6% in the assay with NIH3T3 [1]. Moreover, the outcome in the assay on HEK293T was “inactive [at 17.4 µM]”.
With `CO[C@@H]1[C@H](O)[C@@H](O[C@@H]2C[C@H]3CC[C@@H]4C(CC[C@]5(C)[C@@H](C6=CC(=O)OC6)CC[C@]45O)[C@@]3(C)[C@H](O)C2)O[C@H](C)[C@@H]1O[C@@H]1O[C@H](CO)[C@@H](O)[C@H](O)[C@H]1O` (some centres undefined), in the assay with NIH3T3 [1], the outcome was inactive.
For the molecule `COC1CC(O[C@H]2CC[C@@]3(C)C(=CCC4C3C(O)[C@@H](O)[C@]3(C)[C@@H](C(C)=O)CC[C@]43O)C2)OC(C)C1OC1CC(OC)C(OC2OC(C)C(O)C(O)C2O)C(C)O1` (some centres undefined), the molecule was classed as inactive in the assay on NIH3T3 [1]. The outcome in the assay on HACAT and in the assay on HEK293T was “inactive [at 9.27 µM]” throughout.
Turning to `COC(=O)N1CCN(C(=O)Cc2ccc(Cl)c(Cl)c2)[C@@H](CN2CCCC2)C1`, in the assay on KB-3-1, the max response is -3.66%. For the same molecule, the outcome with NIH3T3 [1] and with NIH3T3 [2] was inactive.
As for `CC1C/C=C/C(O)C(O)CC/C=C/c2cc(O)cc(O)c2C(=O)O1` (centres undefined), the max response in the assay with NIH3T3 [1] was 3.47%. The call in the assay on CRL-7250 and in the assay with HEK293T was inactive.
`CC(C)(O)[C@H]1O[C@H]2CC[C@@]3(C)[C@@](O)(CC[C@H]4Cc5c([nH]c6ccccc56)[C@@]43C)C2=CC1=O`: in the assay with KB-3-1, the max response was 9.13%. Further, the outcome in the assay on NIH3T3 [1] was inactive. For the same molecule, the outcome in the assay on NIH3T3 [2] is “inactive [at 17.4 µM]”.
As for `C[C@H]1O[C@@H](O[C@H]2C[C@@H](O)[C@]3(CO)C4C(CC[C@]3(O)C2)[C@@]2(O)CC[C@H](C3=CC(=O)OC3)[C@@]2(C)C[C@H]4O)[C@@H](O)[C@@H](O)[C@H]1O` (some centres undefined), in the assay with NIH3T3 [1], the outcome was inactive.
With `C/C=C(\C)C(=O)O[C@H]1[C@H](OC(C)=O)[C@]2(CO)[C@H](O)[C@H](O)[C@]3(C)C(=CCC4[C@@]5(C)CC[C@H](O[C@@H]6O[C@H](C(=O)O)[C@@H](O)[C@H](O[C@@H]7OC[C@H](O)[C@H](O[C@@H]8OC[C@H](O)[C@H](O)[C@H]8O)[C@H]7O)[C@H]6O[C@@H]6O[C@H](CO)[C@@H](O)[C@H](O)[C@H]6O)C(C)(C)C5CC[C@]43C)[C@@H]2CC1(C)C` (some centres undefined), the result in the assay with NIH3T3 [1] was inactive. The outcome with HEK293T was “inactive [at 9.27 µM]”.
`CCOc1ccccc1-n1c(C(C)N2CCN(C(=O)COc3ccc(Cl)cc3)CC2)nc2ccccc2c1=O` (centres undefined): in the assay on NIH3T3 [1], the Potency is 1.03 µM (active) and 933 nM (active).
On to `CC1=C2C[C@H]3[C@@H](CC=C4C[C@@H](O)CC[C@@]43C)[C@@H]2CC[C@]12O[C@@H]1C[C@H](C)CN[C@H]1[C@H]2C`, for which the max response in the assay with KB-3-1 was 1.29%. The outcome in the assay on NIH3T3 [1] and in the assay on HEK293T was inactive.
For `C[C@H]1C(=O)O[C@H]2[C@H](O)[C@]34C5OC(=O)[C@]3(O[C@@H]3OC(=O)[C@H](O)C34[C@H](C(C)(C)C)[C@H]5O)C12O` (some centres undefined), the molecule was called inactive in the assay with NIH3T3 [1]. In addition, the outcome in the assay on CRL-7250 and in the assay with HACAT was “inactive [at 17.4 µM]” throughout.
For the molecule `CC(C)=C1CC[C@]23CO[C@H](C2)[C@@](O)(C(=O)O)CCC13` (some centres undefined), the figures for the max response in the assay with KB-3-1 and in the assay with NIH3T3 [1] were 4.44% and 1.86%, respectively. For the same molecule, the molecule was classed as inactive with HEK293T.
Consider `CC(N)Cc1c[nH]c2ccccc12` (centres undefined), for which the molecule was called inactive with KB-3-1, with NIH3T3 [1], in the assay with HEK293T and in the assay with NIH3T3 [2].

These data come from PubChem BioAssay (NCATS).
